Experiments:
Experiment in all cases: cell viability of combination (% of vehicle); higher = less cytotoxic
Settings in all cases: 1 µM; 72 h; partner dose: 10 nM
HCI01 = system: HCI01 (cells of a triple-negative basal-like breast cancer xenograft)
Procedure: (§1)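 PDX cells were treated for 72 h with each drug at 1 µM plus afatinib (10 nM; 1 µM for WHIM30). Luciferase viability is expressed as percent of vehicle.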

UCD52 = system: UCD52 (cells of a triple-negative basal-like breast cancer xenograft)
Procedure: as §1

WHIM2 = system: WHIM2 (cells of a triple-negative basal-like breast cancer xenograft)
Procedure: as §1

CC[C@@]1(O)C(=O)OCc2c1cc1n(c2=O)Cc2cc3c(CN(C)C)c(O)ccc3nc2-1.Cl [Topotecan HCl] + CN(C)C/C=C/C(=O)Nc1cc2c(Nc3ccc(F)c(Cl)c3)ncnc2cc1O[C@H]1CCOC1 [Afatinib]
cell viability of combination (HCI01): 41.4
cell viability of combination (UCD52): 66.5
cell viability of combination (WHIM2): 25.2

Cl.O.O=C1Cc2cc(CCN3CCN(c4nsc5ccccc45)CC3)c(Cl)cc2N1 [Ziprasidone hydrochloride monohydrate] + CN(C)C/C=C/C(=O)Nc1cc2c(Nc3ccc(F)c(Cl)c3)ncnc2cc1O[C@H]1CCOC1 [Afatinib]
cell viability of combination (HCI01): 46.7
cell viability of combination (UCD52): 70.3
cell viability of combination (WHIM2): 45.2

C#Cc1cccc(Nc2ncnc3cc(OCCOC)c(OCCOC)cc23)c1.Cl [Erlotinib Hydrochloride] + CN(C)C/C=C/C(=O)Nc1cc2c(Nc3ccc(F)c(Cl)c3)ncnc2cc1O[C@H]1CCOC1 [Afatinib]
cell viability of combination (HCI01): 47.7
cell viability of combination (UCD52): 54.5
cell viability of combination (WHIM2): 37.5

CCCCc1oc2ccc(NS(C)(=O)=O)cc2c1C(=O)c1ccc(OCCCN(CCCC)CCCC)cc1 [Dronedarone] + CN(C)C/C=C/C(=O)Nc1cc2c(Nc3ccc(F)c(Cl)c3)ncnc2cc1O[C@H]1CCOC1 [Afatinib]
cell viability of combination (HCI01): 48.1
cell viability of combination (UCD52): 57.7
cell viability of combination (WHIM2): 44.1

C#Cc1cccc(Nc2ncnc3cc(OCCOC)c(OCCOC)cc23)c1 [Erlotinib] + CN(C)C/C=C/C(=O)Nc1cc2c(Nc3ccc(F)c(Cl)c3)ncnc2cc1O[C@H]1CCOC1 [Afatinib]
cell viability of combination (HCI01): 41.1
cell viability of combination (UCD52): 55
cell viability of combination (WHIM2): 42

N.N.O=C([O-])C1(C(=O)[O-])CCC1.[Pt+2] [Carboplatin] + CN(C)C/C=C/C(=O)Nc1cc2c(Nc3ccc(F)c(Cl)c3)ncnc2cc1O[C@H]1CCOC1 [Afatinib]
cell viability of combination (HCI01): 60.1
cell viability of combination (UCD52): 68.6
cell viability of combination (WHIM2): 53.1

CNC(=O)c1cc(Oc2ccc(NC(=O)Nc3ccc(Cl)c(C(F)(F)F)c3)cc2)ccn1.Cc1ccc(S(=O)(=O)O)cc1 [Sorafenib Tosylate] + CN(C)C/C=C/C(=O)Nc1cc2c(Nc3ccc(F)c(Cl)c3)ncnc2cc1O[C@H]1CCOC1 [Afatinib]
cell viability of combination (HCI01): 46.6
cell viability of combination (UCD52): 42.3
cell viability of combination (WHIM2): 42.4

CC(C)c1nc(CN(C)C(=O)NC(C(=O)NC(Cc2ccccc2)CC(O)C(Cc2ccccc2)NC(=O)OCc2cncs2)C(C)C)cs1 (stereo not drawn) [Ritonavir] + CN(C)C/C=C/C(=O)Nc1cc2c(Nc3ccc(F)c(Cl)c3)ncnc2cc1O[C@H]1CCOC1 [Afatinib]
cell viability of combination (HCI01): 49.1
cell viability of combination (UCD52): 62.5
cell viability of combination (WHIM2): 49

CC1=C(C(=O)OC(C)C)C(c2cccc([N+](=O)[O-])c2)C(C(=O)OC2CN(C(c3ccccc3)c3ccccc3)C2)=C(N)N1 (stereo not drawn) [Azelnidipine] + CN(C)C/C=C/C(=O)Nc1cc2c(Nc3ccc(F)c(Cl)c3)ncnc2cc1O[C@H]1CCOC1 [Afatinib]
cell viability of combination (HCI01): 56.7
cell viability of combination (UCD52): 52.3
cell viability of combination (WHIM2): 43

Nc1ncn(C2OC(CO)C(O)C2O)c(=O)n1 (stereo not drawn) [5-Azacytidine] + CN(C)C/C=C/C(=O)Nc1cc2c(Nc3ccc(F)c(Cl)c3)ncnc2cc1O[C@H]1CCOC1 [Afatinib]
cell viability of combination (HCI01): 53.5
cell viability of combination (UCD52): 58.5
cell viability of combination (WHIM2): 48.9

Clc1ccc(C(Cn2ccnc2)OCc2c(Cl)cccc2Cl)c(Cl)c1.O=[N+]([O-])O (stereo not drawn) [Isoconazole nitrate] + CN(C)C/C=C/C(=O)Nc1cc2c(Nc3ccc(F)c(Cl)c3)ncnc2cc1O[C@H]1CCOC1 [Afatinib]
cell viability of combination (HCI01): 63.8
cell viability of combination (UCD52): 78.3
cell viability of combination (WHIM2): 52.1

CC(C)Nc1cc(-c2c[nH]c(C(=O)NC(CO)c3cccc(Cl)c3)c2)c(Cl)cn1 (stereo not drawn) + CN(C)C/C=C/C(=O)Nc1cc2c(Nc3ccc(F)c(Cl)c3)ncnc2cc1O[C@H]1CCOC1 [Afatinib]
cell viability of combination (HCI01): 50.7
cell viability of combination (UCD52): 50.5
cell viability of combination (WHIM2): 30.3

COC(=O)C12CCC(C)(C)CC1C1C(=O)C=C3C4(C)C=C(C#N)C(=O)C(C)(C)C4CCC3(C)C1(C)CC2 (stereo not drawn) [Bardoxolone methyl] + CN(C)C/C=C/C(=O)Nc1cc2c(Nc3ccc(F)c(Cl)c3)ncnc2cc1O[C@H]1CCOC1 [Afatinib]
cell viability of combination (HCI01): 53.5
cell viability of combination (UCD52): 47.9
cell viability of combination (WHIM2): 30.4

CCN(CC)CCCC(C)Nc1ccnc2cc(Cl)ccc12.O=P(O)(O)O.O=P(O)(O)O (stereo not drawn) [Chloroquine diphosphate] + CN(C)C/C=C/C(=O)Nc1cc2c(Nc3ccc(F)c(Cl)c3)ncnc2cc1O[C@H]1CCOC1 [Afatinib]
cell viability of combination (HCI01): 44.6
cell viability of combination (UCD52): 48.5
cell viability of combination (WHIM2): 34.5

COc1cc2ncnc(Nc3ccc(F)c(Cl)c3)c2cc1NC(=O)C=CCN1CCCCC1 + CN(C)C/C=C/C(=O)Nc1cc2c(Nc3ccc(F)c(Cl)c3)ncnc2cc1O[C@H]1CCOC1 [Afatinib]
cell viability of combination (HCI01): 45.1
cell viability of combination (UCD52): 33
cell viability of combination (WHIM2): 29.8

COc1cc(Nc2ncc(F)c(Nc3ccc4c(n3)N(COP(=O)(O)O)C(=O)C(C)(C)O4)n2)cc(OC)c1OC [Fostamatinib (R788)] + CN(C)C/C=C/C(=O)Nc1cc2c(Nc3ccc(F)c(Cl)c3)ncnc2cc1O[C@H]1CCOC1 [Afatinib]
cell viability of combination (HCI01): 64.2
cell viability of combination (UCD52): 74.9
cell viability of combination (WHIM2): 41.3

CC1(C)Cc2c(-c3ccccc3)c(-c3ccc(Cl)cc3)c(CC(=O)O)n2C1 [Licofelone] + CN(C)C/C=C/C(=O)Nc1cc2c(Nc3ccc(F)c(Cl)c3)ncnc2cc1O[C@H]1CCOC1 [Afatinib]
cell viability of combination (HCI01): 66.1
cell viability of combination (UCD52): 72.7
cell viability of combination (WHIM2): 46.8

Cc1cn(-c2cc(NC(=O)c3ccc(C)c(Nc4nccc(-c5cccnc5)n4)c3)cc(C(F)(F)F)c2)cn1 [Nilotinib(AMN-107)] + CN(C)C/C=C/C(=O)Nc1cc2c(Nc3ccc(F)c(Cl)c3)ncnc2cc1O[C@H]1CCOC1 [Afatinib]
cell viability of combination (HCI01): 45.9
cell viability of combination (UCD52): 56.1
cell viability of combination (WHIM2): 63.2

O=C(NN=Cc1ccc([N+](=O)[O-])o1)c1ccc(O)cc1 [Nifuroxazide] + CN(C)C/C=C/C(=O)Nc1cc2c(Nc3ccc(F)c(Cl)c3)ncnc2cc1O[C@H]1CCOC1 [Afatinib]
cell viability of combination (HCI01): 50.8
cell viability of combination (UCD52): 79.4
cell viability of combination (WHIM2): 48.8

CNC(=O)c1cc(Oc2ccc(NC(=O)Nc3ccc(Cl)c(C(F)(F)F)c3)c(F)c2)ccn1 [Regorafenib] + CN(C)C/C=C/C(=O)Nc1cc2c(Nc3ccc(F)c(Cl)c3)ncnc2cc1O[C@H]1CCOC1 [Afatinib]
cell viability of combination (HCI01): 46.8
cell viability of combination (UCD52): 55.9
cell viability of combination (WHIM2): 44.2

Cc1ccc(NC(=O)c2ccc(CN3CCN(C)CC3)cc2)cc1Nc1nc(-c2cccnc2)cs1 [Masitinib (AB1010)] + CN(C)C/C=C/C(=O)Nc1cc2c(Nc3ccc(F)c(Cl)c3)ncnc2cc1O[C@H]1CCOC1 [Afatinib]
cell viability of combination (HCI01): 47.8
cell viability of combination (UCD52): 64.5
cell viability of combination (WHIM2): 54.7

CC(CCC(=O)O)C1CCC2C3CCC4CC(O)CCC4(C)C3CCC12C (stereo not drawn) [Lithocholic Acid] + CN(C)C/C=C/C(=O)Nc1cc2c(Nc3ccc(F)c(Cl)c3)ncnc2cc1O[C@H]1CCOC1 [Afatinib]
cell viability of combination (HCI01): 45.1
cell viability of combination (UCD52): 52.6
cell viability of combination (WHIM2): 40.5

Cc1ccc(C(=O)N(CCCN)C(c2nc3cc(Cl)ccc3c(=O)n2Cc2ccccc2)C(C)C)cc1 (stereo not drawn) + CN(C)C/C=C/C(=O)Nc1cc2c(Nc3ccc(F)c(Cl)c3)ncnc2cc1O[C@H]1CCOC1 [Afatinib]
cell viability of combination (HCI01): 50.5
cell viability of combination (UCD52): 36
cell viability of combination (WHIM2): 35.8

Clc1ccc(COC(Cn2ccnc2)c2ccc(Cl)cc2Cl)cc1.O=[N+]([O-])O (stereo not drawn) [Econazole nitrate] + CN(C)C/C=C/C(=O)Nc1cc2c(Nc3ccc(F)c(Cl)c3)ncnc2cc1O[C@H]1CCOC1 [Afatinib]
cell viability of combination (HCI01): 55.8
cell viability of combination (UCD52): 62.2
cell viability of combination (WHIM2): 55.8

CC(C)c1nc(N(C)S(C)(=O)=O)nc(-c2ccc(F)cc2)c1C=CC(O)CC(O)CC(=O)[O-].CC(C)c1nc(N(C)S(C)(=O)=O)nc(-c2ccc(F)cc2)c1C=CC(O)CC(O)CC(=O)[O-].[Ca+2] (stereo not drawn) [Rosuvastatin Calcium] + CN(C)C/C=C/C(=O)Nc1cc2c(Nc3ccc(F)c(Cl)c3)ncnc2cc1O[C@H]1CCOC1 [Afatinib]
cell viability of combination (HCI01): 51.4
cell viability of combination (UCD52): 55.2
cell viability of combination (WHIM2): 44.2

CCc1c(Cl)c(O)c(Cl)c(O)c1C(=O)OC1C(C)OC(OCC2=CC=CCC(O)C(C)=CC(CC)C(OC3OC(C)(C)C(OC(=O)C(C)C)C(O)C3O)C(C)=CC(C)=CCC(C(C)O)OC2=O)C(OC)C1O (stereo not drawn) [Fidaxomicin] + CN(C)C/C=C/C(=O)Nc1cc2c(Nc3ccc(F)c(Cl)c3)ncnc2cc1O[C@H]1CCOC1 [Afatinib]
cell viability of combination (HCI01): 56.2
cell viability of combination (UCD52): 81.9
cell viability of combination (WHIM2): 51.9

Reference: the supplement of paper PMC6992640
